In PubChem BioAssay (NCATS):
Results filed as inconclusive are left out. Active and inactive are the calls of the source. The call rests on the fitted dose curve; in most records, active means well fitted curve in the direction sought with a large enough effect; inconclusive means small, poorly fitted or top-dose-only effect, or another doubt; inactive means no such curve, though single readings can be large; an effect the other way counts as inactive or inconclusive. Where a SMILES comes first, the peptide text is derived from it.

Legend:
NIH3T3 = test: qHTS assay to identify novel small-molecules to repurpose for Merkel cell carcinoma treatment (AID 1296009); settings: MCC and control cell lines, CellTiter-Glo viability, 72 h; at 44.8 µM (top of the series) unless noted; further: nearly all actives have a fitted effect of over 60% in size
Procedure, shortened: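 Cell viability measured by CellTiter-Glo following 72 hr compound treatment at 37 degree celsius, with NPC and MIPE libraries tested in 8- and 11-point concentration series.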

C33A = test: Primary qHTS to identify gynecologic anti-cancer compounds using libraries of approved drugs and bioactive compounds (AID 1345084); settings: Gynecologic cancer cell panel viability, ATPlite luminescence, 48 h; series mostly up to 57.5 µM; further: on the % scale 0 is the no-effect control and ±100 the full control effect; nearly all actives have a fitted effect of over 55% in size
Procedure, shortened: (§1)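 Cells, 1,000 per well, plated 16 h, then exposed 48 h at 37 C to compounds. Viability by ATPlite luminescence after 15 min at room temperature.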

CAOV3 = test: as above; settings: Gynecologic cancer cell panel viability, ATPlite luminescence, 48 h; series mostly up to 57.5 µM
Procedure, shortened: as §1

CASKI = test: as above; settings: Gynecologic cancer cell panel viability, ATPlite luminescence, 48 h; series mostly up to 57.5 µM
Procedure, shortened: as §1

N#CCc1ccc(O)cc1O[C@@H]1O[C@H](CO)[C@@H](O)[C@H](O)[C@H]1O
inactive: outcome (NIH3T3) | Potency (C33A) | Potency (CAOV3) | Potency (CASKI)

CC1CCC2C(C)(C)C(O)CCC2(C)C12Cc1c(O)cc3c(c1O2)CN=C3N (stereo unspecified)
inactive: outcome (NIH3T3) | Potency (C33A) | Potency (CAOV3) | Potency (CASKI)

C[C@@H]1O[C@@H](O[C@H]2[C@H](OC(C#N)c3ccc(O)cc3)O[C@H](CO)[C@@H](O)[C@@H]2O)[C@H](O)[C@H](O)[C@H]1O (stereo partly specified)
inactive: outcome (NIH3T3) inactive [at 17.4 µM] | Potency (C33A) | Potency (CAOV3) | Potency (CASKI)

C=C1C2=CC(O)C(C)C1(C)CC/C(C)=C/CCC1(C)OC1C2=O (stereo unspecified)
inactive: outcome (NIH3T3) | Potency (C33A) | Potency (CAOV3) | Potency (CASKI)

O=C(CCCCc1ccc2ccccc2c1)C(F)(F)F
inactive: outcome (NIH3T3) inactive [at 92 µM] | Potency (C33A) | Potency (CAOV3) | Potency (CASKI)

CC1NC(=O)CNC(=O)C(C(C)C)NC(=O)C2CCCN2C(=O)C(C(C)C)NC(=O)C(Cc2c[nH]c3ccccc23)NC1=O (stereo unspecified) (cyclo(GAWVPV); configuration not given here)
inactive: outcome (NIH3T3) inactive [at 17.4 µM] | Potency (C33A) | Potency (CAOV3) | Potency (CASKI)

COc1ccc2cc(OCC3(C(=O)O)CN(C(=O)c4ccc(F)cc4)C3)ccc2c1
inactive: outcome (NIH3T3) | Potency (C33A) | Potency (CAOV3) | Potency (CASKI)

C=C1CC[C@@H]2[C@](C)(CO[C@@H]3O[C@H](CO)[C@@H](O)[C@H](O)[C@H]3O)CCC[C@@]2(C)[C@@H]1CCC1=CCOC1=O
inactive: outcome (NIH3T3) inactive [at 17.4 µM] | Potency (C33A) | Potency (CAOV3) | Potency (CASKI)

C=C(C)C1CC2(CO)C(=CC1=O)CCC(O)C2C (stereo unspecified)
inactive: outcome (NIH3T3) | Potency (C33A) | Potency (CAOV3) | Potency (CASKI)

C[C@]12CCC[C@](C)(C(=O)O)C1CCC13C=C(CO)C(CCC12)C3 (stereo partly specified)
inactive: outcome (NIH3T3) | Potency (C33A) | Potency (CAOV3) | Potency (CASKI)

CC1CCC23COC(=O)C2=CC(O)CC3C1(C)CCC1=CC(=O)OC1O (stereo unspecified)
inactive: outcome (NIH3T3) | Potency (C33A) | Potency (CAOV3) | Potency (CASKI)

CC(=O)NC(CCC(=O)O)C(=O)NCCc1ccc(O)cc1 (stereo unspecified)
inactive: outcome (NIH3T3) | Potency (C33A) | Potency (CAOV3) | Potency (CASKI)

CC1CCCC2OC2C(=O)c2c(O)cc(O)cc2CC(=O)O1 (stereo unspecified)
inactive: outcome (NIH3T3) | Potency (C33A) | Potency (CAOV3) | Potency (CASKI)

C[C@]12CCC(=O)C=C1[C@@H](O)C[C@@H]1[C@@H]2[C@@H](O)C[C@@]2(C)[C@H]1CC[C@]2(O)C(=O)CO
inactive: outcome (NIH3T3) | Potency (C33A) | Potency (CAOV3) | Potency (CASKI)

COc1cccc(-c2ccc([C@@H](Oc3cc(-c4ccc(C[C@H](N)C(=O)O)cc4)nc(N)n3)C(F)(F)F)cc2)c1
inactive: outcome (NIH3T3) | Potency (C33A) | Potency (CAOV3) | Potency (CASKI)

CC(=O)OCC1=C[C@H](O)[C@@H]2C(C(=O)O)=CO[C@@H](O[C@@H]3O[C@H](CO)[C@@H](O)[C@H](O)[C@H]3O)[C@H]12
inactive: outcome (NIH3T3) inactive [at 17.4 µM] | Potency (C33A) | Potency (CAOV3) | Potency (CASKI)

Cc1[nH]cnc1C1CCN(c2nc3cccc4c3n2CCC4=O)CC1
inactive: outcome (NIH3T3) | Potency (C33A) | Potency (CAOV3) | Potency (CASKI)

C/C=C/C1=CC2=C(CO1)C(=O)[C@](C)(O)[C@H](OC(=O)c1c(O)cc(OC)c(O)c1C)C2
inactive: outcome (NIH3T3) inactive [at 17.4 µM] | Potency (C33A) | Potency (CAOV3) | Potency (CASKI)

CC(C)CC1(C(=O)OCc2ccc(O[C@@H]3O[C@H](CO)[C@@H](O)[C@H](O)[C@H]3O)cc2)CC(=O)OC(C(=O)O)CC(=O)OCC2OC(O1)C(OC(=O)/C=C/c1ccc(O)cc1)C(O)C2O (stereo partly specified)
inactive: outcome (NIH3T3) inactive [at 9.27 µM] | activity change, negative = cytotoxicity (C33A) -0.106% [at 11.6 µM] | activity change, negative = cytotoxicity (CAOV3) 1.66% [at 11.6 µM] | activity change, negative = cytotoxicity (CASKI) -1.89% [at 11.6 µM]

O=C(O)C[C@H]1CCC(=O)[C@@H]1C/C=C\CCOC1OC(CO)C(O)C(O)C1O (stereo partly specified)
inactive: outcome (NIH3T3) | Potency (C33A) | Potency (CAOV3) | Potency (CASKI)

CC(C)C1=CCC(C)(O)C(OC2OC(CO)C(O)C(O)C2O)C1 (stereo unspecified)
inactive: outcome (NIH3T3) | Potency (C33A) | Potency (CAOV3) | Potency (CASKI)

CC(NCc1ccc(OCc2cccc(F)c2)cc1)C(N)=O (stereo unspecified)
inactive: outcome (NIH3T3) | Potency (C33A) | Potency (CAOV3) | Potency (CASKI)

COc1ccccc1[C@@H]1C2=C(CC(C)(C)CC2=O)Nc2n[nH]c(C(F)(F)F)c21
inactive: outcome (NIH3T3) | Potency (C33A) | Potency (CAOV3) | Potency (CASKI)

COc1cc(/C=C/c2cc(O)cc(O[C@@H]3O[C@H](CO)[C@@H](O)[C@H](O)[C@H]3O)c2)ccc1O
inactive: outcome (NIH3T3) inactive [at 17.4 µM] | Potency (C33A) | Potency (CAOV3) | Potency (CASKI)
